Data published in PubChem BioAssay (Tox21).
Records with an inconclusive call do not appear. Entries that show only a call come without a potency. Values without a mark were called inactive. Active and inactive are the calls of the source. Unless noted, calls follow the shape of the dose curve; as a rule, active = well fitted curve in the direction sought with a large enough effect in the repeat runs; inconclusive = weak or mixed curves; inactive = no such curve, though single readings can be large; an effect the other way counts as inactive or inconclusive.

Key:
[1] = qHTS assay to identify small molecule antagonists of the thyroid receptor (TR) signaling pathway (AID 743065); also: series mostly up to about 70 µM; nearly all actives have a fitted effect of over 55% in size
How it was run: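 Antagonism measured as loss of luciferase signal in GH3 cells stably carrying a TRE-luciferase reporter, co-treated with compound and T3 (1 nM final) for 23.5 h at 37 C. Viability was read in the same well by CellTiter-Fluor.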

[2] = tested on: thyroid hormone receptor (rat, GH3 cells); experiment: qHTS assay to identify small molecule agonists of the thyroid receptor (TR) signaling pathway (AID 743066; calls by dose curve)
[3] = qHTS assay to identify small molecule antagonists of the estrogen receptor alpha (ER-alpha) signaling pathway - cell viability counter screen (AID 743074; calls by dose curve;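 also: HEK293 cells carrying ER-alpha-UAS-bla reporter stimulated with 17beta-estradiol; nearly all actives have a fitted effect of over 45% in size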)
[4] = target: Estrogen receptor (Homo sapiens) (UniProt P03372); experiment: qHTS assay to identify small molecule agonists of the estrogen receptor alpha (ER-alpha) signaling pathway (AID 743075; calls by dose curve;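 also: HEK293 GripTite cells with ER-alpha and UAS-driven beta-lactamase reporter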)
Sequence of Estrogen receptor (Homo sapiens) (P03372 whole entry, looked up): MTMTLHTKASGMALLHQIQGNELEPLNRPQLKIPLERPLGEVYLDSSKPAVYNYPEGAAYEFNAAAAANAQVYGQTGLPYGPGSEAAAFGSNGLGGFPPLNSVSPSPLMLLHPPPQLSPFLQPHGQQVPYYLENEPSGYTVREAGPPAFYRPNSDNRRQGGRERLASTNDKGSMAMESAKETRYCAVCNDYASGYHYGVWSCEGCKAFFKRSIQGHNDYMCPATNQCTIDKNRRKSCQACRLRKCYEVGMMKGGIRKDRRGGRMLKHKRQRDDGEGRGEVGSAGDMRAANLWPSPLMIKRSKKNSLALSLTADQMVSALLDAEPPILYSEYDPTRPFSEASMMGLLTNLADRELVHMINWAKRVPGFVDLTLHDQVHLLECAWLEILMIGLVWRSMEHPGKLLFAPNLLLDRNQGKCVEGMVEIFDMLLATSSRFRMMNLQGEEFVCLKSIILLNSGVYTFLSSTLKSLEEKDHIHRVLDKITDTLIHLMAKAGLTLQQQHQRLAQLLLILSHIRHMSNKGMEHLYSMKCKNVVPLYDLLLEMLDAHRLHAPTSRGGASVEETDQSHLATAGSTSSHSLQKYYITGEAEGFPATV

[5] = target: Estrogen receptor (Homo sapiens) (UniProt P03372); experiment: qHTS assay to identify small molecule agonists of the estrogen receptor alpha (ER-alpha) signaling pathway using the BG1 cell line (AID 743079); also: nearly all actives have a fitted effect of over 20% in size
[6] = qHTS assay to identify small molecule antagonists of the estrogen receptor alpha (ER-alpha) signaling pathway using the BG1 cell line (AID 743080; calls by dose curve;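 also: BG1 cells stimulated with 17beta-estradiol alongside compound; series mostly up to about 70 µM; nearly all actives have a fitted effect of over 25% in size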)
How it was run: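 Readout is ONE-Glo luminescence, taken 30 min at room temperature after reagent addition, preceded by a CellTiter-Fluor viability read; BG1-Luc-4E2 cells had received compound and 17beta-estradiol for 21.5 h at 37 C.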

[7] = qHTS assay to identify small molecule antagonists of the estrogen receptor alpha (ER-alpha) signaling pathway using the BG1 cell line - cell viability counter screen (AID 743081);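 also: compound given together with 17beta-estradiol as the ER stimulus; series mostly up to about 70 µM; nearly all actives have a fitted effect of over 45% in size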
[8] = target: Aromatase (Homo sapiens) (UniProt P11511); experiment: qHTS assay to identify aromatase inhibitors (AID 743083); also: series mostly up to about 70 µM; nearly all actives have a fitted effect of over 55% in size
Sequence of Aromatase (Homo sapiens) (P11511 whole entry, looked up): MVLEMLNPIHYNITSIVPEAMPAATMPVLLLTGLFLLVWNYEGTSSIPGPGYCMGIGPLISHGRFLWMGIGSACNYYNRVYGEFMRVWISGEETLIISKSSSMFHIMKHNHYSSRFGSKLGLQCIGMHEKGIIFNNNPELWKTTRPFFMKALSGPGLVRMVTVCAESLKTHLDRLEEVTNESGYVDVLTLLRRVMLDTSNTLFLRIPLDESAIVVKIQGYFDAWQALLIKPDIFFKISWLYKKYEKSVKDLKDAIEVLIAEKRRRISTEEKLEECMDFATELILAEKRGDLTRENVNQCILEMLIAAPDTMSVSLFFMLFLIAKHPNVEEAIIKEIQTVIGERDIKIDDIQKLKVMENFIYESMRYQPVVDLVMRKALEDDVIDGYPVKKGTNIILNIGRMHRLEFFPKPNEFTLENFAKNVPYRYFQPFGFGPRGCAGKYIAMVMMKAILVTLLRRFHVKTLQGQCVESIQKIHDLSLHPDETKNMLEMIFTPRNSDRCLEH

[9] = qHTS assay to identify aromatase inhibitors - cell viability counter screen (AID 743084);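 also: cells stimulated with testosterone during compound exposure; nearly all actives have a fitted effect of over 55% in size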
[10] = target: Aryl hydrocarbon receptor (Homo sapiens) (UniProt P35869); experiment: qHTS assay to identify small molecule that activate the aryl hydrocarbon receptor (AhR) signaling pathway (AID 743085); also: nearly all actives have a fitted effect of over 15% in size; also: potency is read from the fitted curve at half-maximal effect;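 as to activation: HG2L7.5c1 human HepG2 liver cells with stably integrated DRE-driven firefly reporter; series mostly up to about 70 µM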
Sequence of Aryl hydrocarbon receptor (Homo sapiens) (P35869 whole entry, looked up): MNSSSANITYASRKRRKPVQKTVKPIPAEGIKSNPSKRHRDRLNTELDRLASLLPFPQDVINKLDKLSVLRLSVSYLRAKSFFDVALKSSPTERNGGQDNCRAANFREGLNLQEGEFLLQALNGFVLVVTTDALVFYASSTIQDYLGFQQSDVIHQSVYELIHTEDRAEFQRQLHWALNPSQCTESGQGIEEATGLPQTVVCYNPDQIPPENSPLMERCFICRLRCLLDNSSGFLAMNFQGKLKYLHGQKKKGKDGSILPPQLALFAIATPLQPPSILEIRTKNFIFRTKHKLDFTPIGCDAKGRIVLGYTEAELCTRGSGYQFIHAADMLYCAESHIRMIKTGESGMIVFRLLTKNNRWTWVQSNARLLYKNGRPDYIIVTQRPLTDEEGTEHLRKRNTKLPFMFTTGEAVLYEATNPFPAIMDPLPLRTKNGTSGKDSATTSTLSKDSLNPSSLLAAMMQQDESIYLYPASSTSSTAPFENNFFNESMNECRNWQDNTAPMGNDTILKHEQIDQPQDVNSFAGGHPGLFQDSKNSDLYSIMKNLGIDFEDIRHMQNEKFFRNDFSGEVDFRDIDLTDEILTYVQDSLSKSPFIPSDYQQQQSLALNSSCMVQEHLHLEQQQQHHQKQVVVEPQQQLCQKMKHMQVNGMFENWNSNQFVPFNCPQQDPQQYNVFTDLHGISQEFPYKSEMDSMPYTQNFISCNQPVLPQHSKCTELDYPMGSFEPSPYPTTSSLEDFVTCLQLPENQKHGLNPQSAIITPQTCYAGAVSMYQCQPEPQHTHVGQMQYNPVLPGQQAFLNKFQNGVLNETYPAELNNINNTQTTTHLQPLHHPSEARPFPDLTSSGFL
How it was run: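 24 h compound exposure, 37C, HepG2-derived HG2L7.5c1 cells with DRE-responsive luciferase. Readouts: fluorescence viability, then luminescence at room temperature after 30 min.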

[11] = qHTS assay to identify small molecule that activate the aryl hydrocarbon receptor (AhR) signaling pathway - cell viability counter screen (AID 743086);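 also: HepG2 liver cells carrying the AhR DRE luciferase reporter; series mostly up to about 70 µM; nearly all actives have a fitted effect of over 45% in size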
How it was run: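 Cytotoxicity counter screen: CellTiter-Fluor signal (30 min, 37 C) in 4000 HepG2 cells/well carrying the DRE-luciferase reporter, following 24 h compound exposure at 37 C.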

[12] = target: Peroxisome proliferator-activated receptor gamma (Homo sapiens) (UniProt P37231); experiment: qHTS assay to identify small molecule agonists of the peroxisome proliferator-activated receptor gamma (PPARg) signaling pathway (AID 743094; active = well fitted activation curve with a large enough effect in the signal ratio in the repeat runs, not every such curve was filed as active; the % refers to the signal ratio)
Sequence of Peroxisome proliferator-activated receptor gamma (Homo sapiens) (P37231 whole entry, looked up): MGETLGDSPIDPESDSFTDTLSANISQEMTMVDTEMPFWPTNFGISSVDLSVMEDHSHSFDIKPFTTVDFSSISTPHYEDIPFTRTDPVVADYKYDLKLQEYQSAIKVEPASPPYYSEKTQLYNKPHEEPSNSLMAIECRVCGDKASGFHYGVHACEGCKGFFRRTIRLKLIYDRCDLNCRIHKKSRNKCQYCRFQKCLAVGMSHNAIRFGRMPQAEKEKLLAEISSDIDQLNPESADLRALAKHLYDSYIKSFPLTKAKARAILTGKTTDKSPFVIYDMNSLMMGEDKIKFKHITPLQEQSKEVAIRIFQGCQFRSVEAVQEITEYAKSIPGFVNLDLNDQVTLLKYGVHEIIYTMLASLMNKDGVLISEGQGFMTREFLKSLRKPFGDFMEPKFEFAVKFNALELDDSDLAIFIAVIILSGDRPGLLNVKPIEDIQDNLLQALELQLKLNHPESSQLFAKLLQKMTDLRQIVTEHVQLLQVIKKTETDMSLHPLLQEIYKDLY
How it was run: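 Agonist activity was taken from a beta-lactamase reporter (FRET substrate, 1 h at room temperature) in HEK293H cells carrying a PPARg UAS-bla construct. Compounds in DMSO were incubated 17 h at 37C after a 5 h cell pre-incubation.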

[13] = target: Peroxisome proliferator-activated receptor gamma (Homo sapiens) (UniProt P37231); experiment: qHTS assay to identify small molecule antagonists of the peroxisome proliferator-activated receptor gamma (PPARg) signaling pathway (AID 743191; calls by dose curve; also: nearly all actives have a fitted effect of over 30% in size; also: potency is read from the fitted curve at half-maximal effect; as to ratio activity, negative = inhibition: series mostly up to about 63 µM)
How it was run: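 Beta-lactamase reporter under UAS control in HEK293H PPARg-bla cells; compound treatment 17 h at 37C. Read-out: fluorescence intensity after 1 h room-temperature incubation with LiveBLAzer B/G FRET substrate.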

[14] = qHTS assay to identify small molecule antagonists of the peroxisome proliferator-activated receptor gamma (PPARg) signaling pathway - cell viability counter screen (AID 743194); also: nearly all actives have a fitted effect of over 55% in size
How it was run: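 Viability was measured as CellTiter-Glo luminescence in GeneBLAzer PPARg UAS-bla HEK293H cells. These cells had been exposed 17 h at 37 C to compounds together with rosiglitazone at 50 nM final, with the beta-lactamase readout taken in the same wells.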

[15] = qHTS assay for small molecule activators of the heat shock response signaling pathway - cell viability counter screen (AID 743209); also: nearly all actives have a fitted effect of over 50% in size
How it was run: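 Cytotoxicity counter screen run in the same wells as the heat-shock bla reporter assay: HeLa HSE-bla cells, 5 h compound exposure at 37 C, viability read by CellTiter-Glo luminescence.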

[16] = qHTS assay for small molecule activators of the heat shock response signaling pathway (AID 743210; active = well fitted activation curve with a large enough effect in the signal ratio in the repeat runs, with a control signal flat, not every such curve was filed as active; the % refers to the signal ratio;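 also: HeLa cells with beta-lactamase reporter driven by heat shock elements; series mostly up to about 63 µM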)
How it was run: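 Fluorescence from a cleaved B/G FRET substrate (2.5 h, room temp) reports HSE-driven beta-lactamase in HeLa cells treated 5 h at 37 C with DMSO-dissolved compounds.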

[17] = qHTS assay to identify small molecule agonists of the peroxisome proliferator-activated receptor delta (PPARd) signaling pathway - cell viability counter screen (AID 743211); also: nearly all actives have a fitted effect of over 55% in size
How it was run: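 Luminescent ATP viability assay (CellTiter-Glo, 30 min RT) in UAS-bla HEK293H cells carrying the PPAR delta reporter construct, 3000 cells/well, after a 17 h compound treatment at 37 C.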

[18] = qHTS assay for small molecule agonists of the antioxidant response element (ARE) signaling pathway - cell viability counter screen (AID 743203; calls by dose curve; also: nearly all actives have a fitted effect of over 55% in size)
How it was run: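 Viability counter screen: CellTiter-Glo luminescence, read after 30 min at room temperature, in ARE-bla HepG2 wells. Compound exposure lasted 16 h at 37C/5% CO2, following a 5 h pre-incubation of the cells after plating.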

[19] = qHTS assay for small molecule agonists of the antioxidant response element (ARE) signaling pathway (AID 743202; active = well fitted activation curve with a large enough effect in the signal ratio in the repeat runs, not every such curve was filed as active; the % refers to the signal ratio; also: potency is read from the fitted curve at half-maximal effect)
How it was run: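 Beta-lactamase reporter activity, read as fluorescence intensity, reflects ARE/Nrf2 pathway induction in HepG2 cells after 16 h compound exposure at 37 C; substrate loading was 2 h at room temperature.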

O=C(O)CCSCCC(=O)O
Potency [1]: inactive
outcome [2]: inactive
Potency [3]: inactive
Potency [4]: inactive
Potency [5]: inactive
Potency [6]: inactive
outcome [7]: inactive
outcome [8]: inactive
Potency [9]: inactive
Potency [10]: inactive
Potency [11]: inactive
Potency [12]: inactive
Potency [13]: inactive
outcome [14]: inactive
outcome [15]: inactive
outcome [16]: inactive
outcome [17]: inactive

CC(=O)c1ccc2ccccc2c1
Potency [1]: inactive
outcome [2]: inactive
Potency [3]: inactive
Potency [4]: inactive
Potency [5]: inactive
Potency [6]: inactive
outcome [7]: inactive
outcome [8]: inactive
Potency [9]: inactive
Potency [10]: inactive
Potency [11]: inactive
Potency [12]: inactive
Potency [13]: inactive
outcome [14]: inactive
outcome [18]: inactive
outcome [15]: inactive
outcome [16]: inactive
outcome [17]: inactive

O=C(O)Cc1csc(-c2ccc(Cl)cc2)n1
Potency [1]: inactive
outcome [2]: inactive
Potency [3]: inactive
Potency [4]: inactive
Potency [5]: inactive
outcome [7]: inactive
outcome [8]: inactive
Potency [9]: inactive
Potency [10]: inactive
Potency [11]: inactive
Potency [13]: inactive
outcome [14]: inactive
Potency [19]: inactive
outcome [18]: inactive
outcome [15]: inactive
outcome [16]: inactive
outcome [17]: inactive

CC(C)=CCC/C(C)=C/C#N
Potency [1]: inactive
outcome [2]: inactive
Potency [3]: inactive
Potency [4]: inactive
Potency [5]: inactive
Potency [6]: inactive
outcome [7]: inactive
outcome [8]: inactive
Potency [9]: inactive
Potency [10]: inactive
Potency [11]: inactive
Potency [12]: inactive
outcome [14]: inactive

COc1ccnc(CS(=O)c2nc3cc(OC(F)F)ccc3[nH]2)c1OC (stereo unspecified)
Potency [1]: inactive
outcome [2]: inactive
Potency [3]: inactive
Potency [4]: inactive
Potency [5]: inactive
outcome [7]: inactive
outcome [8]: inactive
Potency [9]: inactive
Potency [10]: 3.35 µM (active)
Potency [11]: inactive
Potency [12]: inactive
outcome [14]: inactive
Potency [19]: 27.5 µM (active)
outcome [18]: inactive
outcome [15]: inactive
outcome [16]: inactive
outcome [17]: inactive

CC1=CC(=O)[C@H]2C[C@@H]1C2(C)C
Potency [1]: inactive
outcome [2]: inactive
Potency [3]: inactive
Potency [4]: inactive
Potency [5]: inactive
outcome [7]: inactive
outcome [8]: inactive
Potency [9]: inactive
Potency [10]: inactive
Potency [11]: inactive
Potency [12]: inactive
Potency [13]: inactive
outcome [14]: inactive
Potency [19]: inactive
outcome [18]: inactive
outcome [15]: inactive
outcome [16]: inactive
outcome [17]: inactive

CC(CO)(CO)[N+](=O)[O-]
Potency [1]: inactive
outcome [2]: inactive
Potency [3]: inactive
Potency [4]: inactive
Potency [6]: inactive
outcome [7]: inactive
Potency [9]: inactive
Potency [10]: inactive
Potency [11]: inactive
Potency [12]: inactive
Potency [13]: inactive
outcome [14]: inactive
Potency [19]: inactive
outcome [18]: inactive
outcome [17]: inactive

CC1=NN(c2cccc(S(=O)(=O)O)c2)C(=O)C1
Potency [1]: inactive
outcome [2]: inactive
Potency [3]: inactive
Potency [4]: inactive
Potency [5]: inactive
Potency [6]: inactive
outcome [7]: inactive
outcome [8]: inactive
Potency [9]: inactive
Potency [11]: inactive
Potency [13]: inactive
outcome [14]: inactive
outcome [18]: inactive
outcome [15]: inactive
outcome [16]: inactive
outcome [17]: inactive

O=C(c1ccccc1O)c1ccccc1O
Potency [1]: inactive
outcome [2]: inactive
Potency [3]: inactive
Potency [4]: inactive
Potency [5]: inactive
Potency [6]: inactive
outcome [7]: inactive
Potency [9]: inactive
Potency [10]: inactive
Potency [11]: inactive
Potency [12]: inactive
Potency [13]: 43.2 µM (active)
outcome [18]: inactive
outcome [15]: inactive
outcome [16]: inactive
outcome [17]: inactive

CCN[C@@H]1C[C@H](N)[C@@H](OC2OC(CN)=CCC2N)[C@H](O)[C@H]1O[C@H]1OC[C@](C)(O)[C@H](NC)[C@H]1O (stereo partly specified)
Potency [1]: inactive
outcome [2]: inactive
Potency [3]: inactive
Potency [6]: inactive
outcome [7]: inactive
outcome [8]: inactive
Potency [9]: inactive
Potency [10]: inactive
Potency [11]: inactive
Potency [12]: inactive
ratio activity, negative = inhibition [13]: -0.0427% [at 0.55 µM]
activity change, negative = cytotoxicity [14]: -4.19% [at 0.55 µM]
activation [19]: -10.7% [at 0.756 µM]
viability change, negative = cytotoxic [18]: -2.08% [at 0.756 µM]
activation [16]: -1.49% [at 0.55 µM]
activity change, negative = cytotoxicity [17]: 7.95% [at 0.55 µM]

O=C1CCCCCCCCCCCCCCO1
Potency [1]: inactive
outcome [2]: inactive
Potency [3]: inactive
outcome [7]: inactive
outcome [8]: inactive
Potency [9]: inactive
Potency [11]: inactive
Potency [12]: inactive
outcome [14]: inactive
outcome [18]: inactive
outcome [16]: inactive
outcome [17]: inactive

COC(=O)C1=C(C)NC(C)=C(C(=O)OC(C)C)C1c1cccc2nonc12 (stereo unspecified)
Potency [1]: inactive
outcome [2]: inactive
Potency [3]: inactive
outcome [7]: inactive
outcome [8]: inactive
Potency [9]: inactive
Potency [11]: inactive
Potency [12]: inactive
Potency [13]: inactive
outcome [14]: inactive
outcome [15]: inactive
outcome [16]: inactive
outcome [17]: inactive

O=C(O)CNC(=O)c1ccccc1
Potency [1]: inactive
outcome [2]: inactive
Potency [3]: inactive
outcome [7]: inactive
outcome [8]: inactive
Potency [9]: inactive
Potency [10]: inactive
Potency [11]: inactive
Potency [12]: inactive
outcome [14]: inactive
Potency [19]: inactive
outcome [15]: inactive
outcome [16]: inactive

c1ccc(CCc2ccccc2)cc1
Potency [1]: inactive
outcome [2]: inactive
Potency [3]: inactive
outcome [7]: inactive
outcome [8]: inactive
Potency [9]: inactive
Potency [10]: inactive
Potency [11]: inactive
Potency [12]: inactive
Potency [13]: inactive
outcome [18]: inactive
outcome [15]: inactive
outcome [16]: inactive
outcome [17]: inactive

CN(C)[C@@H]1C(=O)C(C(=O)NCN2CCCC2)=C(O)[C@@]2(O)C(=O)C3=C(O)c4c(O)cccc4[C@@](C)(O)C3C[C@@H]12 (stereo partly specified)
Potency [1]: inactive
outcome [2]: inactive
Potency [3]: inactive
outcome [7]: inactive
outcome [8]: inactive
Potency [9]: inactive
Potency [10]: inactive
Potency [11]: inactive
Potency [12]: inactive
Potency [13]: inactive
outcome [14]: inactive
Potency [19]: inactive
outcome [18]: inactive
outcome [16]: inactive
outcome [17]: inactive

COc1c(N2CCNC(C)C2)c(F)cc2c(=O)c(C(=O)O)cn(C3CC3)c12 (stereo unspecified)
Potency [1]: inactive
outcome [2]: inactive
Potency [3]: inactive
outcome [7]: inactive
outcome [8]: inactive
Potency [9]: inactive
Potency [10]: inactive
Potency [11]: inactive
Potency [12]: inactive
Potency [13]: inactive
outcome [14]: inactive
Potency [19]: inactive
outcome [18]: inactive
outcome [15]: inactive
outcome [16]: inactive
outcome [17]: inactive
